# Source: PubChem (National Center for Advancing Translational Sciences (NCATS))
# Shown is part of a subset that was picked to be rich in hits.
# KDM5B inhibitor = KDM5B demethylase inhibition | KDM5B demethylase, FDH-coupled NADH fluorescence (FDH is formaldehyde dehydrogenase) | Potency, µM (highest dose often 57.7 µM), most hits filed as inhibitors | AID 1347165 | Q9UGL1 | 2.6% of 220,000 active; active means well fitted inhibition curve with a large enough effect; further: 0% is about no effect; nearly all actives have a fitted effect of over 70% in size
#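 Compound dilutions met 200 nM (final) KDM5BΔAP for 10 min at room temperature before substrate addition. The substrate mix held 12.5 µM H3K4me3 with cofactors 25 µM α-ketoglutarate and 50 µM Fe²⁺. NADH signal gain over 30 min defined activity.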
# The depositor's hits bear a star; i = inactive; [ ] = another dose, or the depositor's remark. Potency means the concentration at half of the fitted maximal effect.
SMILES,KDM5B inhibitor
CC(C)NC(=O)c1cnc2c(c1)N(C(=O)Cc1cccc(C(F)(F)F)c1)CCC2,i
COCCNC(=O)c1ccc2c(c1)N(C)C(CC(=O)NC(C)C)CO2 (configuration not stated),20µM*
Cc1noc(-c2ccc3c(c2)OCO3)c1C(=O)NCCc1cccc(Cl)c1,28µM*
CCc1c(C(=O)Nc2ccc(F)cc2C)cnn1-c1ccc(OC)nn1,i
NC(=O)CNS(=O)(=O)/C=C/c1ccc(Cl)cc1,i
O=C(CCC[C@@H]1[C@H]2CCCN3CCC[C@@H](CN1Cc1ccccc1)[C@@H]23)N1CCOCC1,i
O=C(NCCN1CCN(C(=O)c2ccc(Cl)c(Cl)c2)CC1)c1ccc(Cl)c(Cl)c1,i
CCOCCCNC(=O)c1cc(-c2ccccc2)nc2ccccc12,i
c1ccc2oc(-c3ccnc4ncnn34)cc2c1,i
CCOC(=O)c1sc(N)c(C#N)c1COC(=O)C12CC3CC(CC(O)(C3)C1)C2,i
CC(=O)c1ccc(N2CCN(C(=O)c3csc(-c4ccccc4)n3)CC2)cc1,i
O=C(NCc1cccs1)c1nc(-c2cccnc2)c2cnccn12,25µM*
S=c1sc2c(s1)SC1CC=CC1S2 (configuration not stated),i
CN(Cc1cccnc1)C(=O)CC1C(=O)NCCN1Cc1ccc(-c2ccccc2)cc1 (configuration not stated),i
COc1ncccc1-c1cnc2[nH]cc(CC(=O)Nc3ccn(C)n3)c2c1,32µM*
CNC(=O)[C@@H]1CN(C(=O)COc2ccc(F)cc2)C[C@H]1CO,i
N#CC1CCN(C(=O)c2nc(-c3ccc(Cl)cc3Cl)c3ccccn23)CC1,28µM*
Cc1ccc(C(=O)N2CCCC(n3cc(-c4nc(-c5ccccc5)no4)nn3)C2)cc1 (configuration not stated),i
O=C(/C=C/c1c(Cl)cccc1Cl)NCCCn1ccnc1,i
CCCN1CCC(C(=O)O)CC1,i
C=CCN(C)C(=O)[C@@H](C)C1CC[C@@]2(C)Cc3sc(CSc4ccccc4)nc3[C@@H](C)[C@@H]2[C@H]1O (some centres not stated),i
COCc1ccc2c(c1)c(OC(C)(C)C(=O)NCCCn1ccnc1)nn2CCC(C)C,35µM*
COc1ccc2c(c1)CCN=C2C[C@H]1CN(C(=O)c2ccccc2)CC[C@H]1CC(=O)O,28µM*
Cc1ccc(NC(=O)c2nn(Cc3ccccc3)c(=O)c3ccccc23)cc1Cl,i
COc1ccc(-c2cnc3[nH]cc(CC(=O)Nc4cccnc4)c3c2)cc1,40µM*
SMILES,KDM5B inhibitor
CCOCCCNC(=O)C(c1ccc(OC)cc1)N(Cc1cccs1)C(=O)CNC(=O)c1ccccc1 (configuration not stated),i
CC(C)Cc1cc(CNc2nccc(-c3cc(C(=O)O)ccn3)n2)no1,32µM*
COc1cc2c(cc1OC)CN(CC(=O)Nc1cc(C)cc(C)c1)CC2,i
O=C(NC1CC(=O)N(c2ccc3c(c2)OCCO3)C1)c1ccc(S(=O)(=O)N2CCOCC2)cc1 (configuration not stated),i
O=C(/C=C/c1ccc(-c2ccccc2)cc1)c1ccccc1,i
Cc1cc2cc(NS(=O)(=O)c3ccc4ccccc4c3)ccc2[nH]1,i
CN(C)CCNc1oc(-c2ccc(F)cc2)nc1S(=O)(=O)c1ccc2c(c1)OCCO2,i
Cc1cc(C)n(CCC(=O)N[C@@H]2CCOC[C@H]2OCC2CCC2)c(=O)n1,i
COc1ccc(S(=O)(=O)NC[C@@H]2C=C(C)[C@H](CC(=O)N(C)Cc3cccnc3)C[C@H]2C(C)C)cc1,i
COc1ccc2cc(C(=O)N3CCC4(CC3)CC(C(=O)N3CCOCC3)N(C)C4)[nH]c2c1 (configuration not stated),25µM*
CC(=O)c1ccc(NC(=O)O[C@@H]2CO[C@H]3[C@@H]2OC[C@@H]3n2nnnc2SCc2ccco2)cc1,i
CCC1Oc2ccc(NC(=O)Cc3ccccc3)cc2CN(Cc2ccc3c(c2)OCO3)C1=O (configuration not stated),i
CCc1ccc2oc(C(=O)NCC(c3ccco3)N3CCCC3)cc(=O)c2c1 (configuration not stated),i
C[S+](=O)([O-])N1CC2(CCN(Cc3cccnc3)C2)Cc2ccccc21 (configuration not stated),i
Cc1ccc(C(=O)Nc2sccc2C#N)s1,i
COc1ccc(C(=O)N2C[C@@H](CO)[C@H](c3ccncc3)C2)cc1,i
Cc1cn2nc(C(=O)Nc3ccc(N(C)C)cc3)cc2c(N2CCSCC2)n1,i
O=C(N[C@@H]1CCC[C@@H]1C(=O)N1CCN(c2ccccn2)CC1)c1ccncc1,i
CCc1noc(-c2cccn3c(CNC(=O)CCc4ccc(OC)cc4)nnc23)n1,i
COc1ccc(CNC(=O)C[C@@H]2c3nc(NC(=O)c4cccs4)sc3C[C@@H]3[C@](C)(CO)[C@H](O)CC[C@]32C)cc1,25µM*
COc1ccc(-c2nn(-c3ccccc3)cc2CN2CCN(C)CC2)c(F)c1,i
Cc1cc(C)c2oc(=O)cc(CN3CCN(CCc4ccccn4)CC3)c2c1,i
CCC(=O)c1ccc(OC(=O)/C=C/c2cccc(Cl)c2)cc1,i
c1cncc(-c2nnc([C@H]3CCN(C4CCOCC4)C3)o2)c1,i
